From ChEMBL document CHEMBL3988442, “University of Dundee, Small-Polar-MMV Screening Library” (2021) come the findings set out here.

For some of these results: Measured potencies and affinities stand elsewhere.

Common to all, as to design: scale not given: direction of the effect not stated beside the values
The target in experiment [1] is Protein translocase subunit SecA (Escherichia coli (strain K12)) (UniProt P10408). Kind of experiment: Assay to Identify E. coli SecA ATPase Inhibitors. It is filed as functional. As to conditions: 30 µM.
Chain of Protein translocase subunit SecA (Escherichia coli (strain K12)) (P10408 whole entry): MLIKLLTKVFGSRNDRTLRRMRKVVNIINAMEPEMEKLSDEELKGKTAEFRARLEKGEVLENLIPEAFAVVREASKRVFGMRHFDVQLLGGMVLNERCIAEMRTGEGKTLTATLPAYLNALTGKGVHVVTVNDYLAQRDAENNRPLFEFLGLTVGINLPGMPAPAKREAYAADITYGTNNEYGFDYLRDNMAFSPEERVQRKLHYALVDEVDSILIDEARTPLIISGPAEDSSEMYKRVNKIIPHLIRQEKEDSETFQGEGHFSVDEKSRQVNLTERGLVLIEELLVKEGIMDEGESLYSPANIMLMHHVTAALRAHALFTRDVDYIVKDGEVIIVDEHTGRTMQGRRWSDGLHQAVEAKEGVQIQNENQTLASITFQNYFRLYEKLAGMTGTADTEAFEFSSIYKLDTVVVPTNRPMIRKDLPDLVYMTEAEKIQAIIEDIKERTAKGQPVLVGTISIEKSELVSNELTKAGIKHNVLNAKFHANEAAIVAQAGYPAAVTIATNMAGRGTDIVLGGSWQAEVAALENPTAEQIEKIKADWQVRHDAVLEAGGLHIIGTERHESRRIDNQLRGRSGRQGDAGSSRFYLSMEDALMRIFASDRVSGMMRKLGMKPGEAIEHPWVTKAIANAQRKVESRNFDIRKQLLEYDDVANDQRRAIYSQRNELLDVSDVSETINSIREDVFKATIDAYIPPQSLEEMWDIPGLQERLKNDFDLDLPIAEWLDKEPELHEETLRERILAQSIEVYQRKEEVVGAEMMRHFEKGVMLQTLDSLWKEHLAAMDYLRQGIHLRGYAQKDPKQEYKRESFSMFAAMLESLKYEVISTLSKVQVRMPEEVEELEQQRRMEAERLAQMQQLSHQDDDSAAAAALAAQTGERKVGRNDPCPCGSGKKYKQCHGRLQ
The target of experiment [2] is T1, Ubiquitin-activating enzyme e1, putative (Leishmania donovani (strain BPK282A1)) (UniProt E9BSI1).
T1 sequence (whole entry): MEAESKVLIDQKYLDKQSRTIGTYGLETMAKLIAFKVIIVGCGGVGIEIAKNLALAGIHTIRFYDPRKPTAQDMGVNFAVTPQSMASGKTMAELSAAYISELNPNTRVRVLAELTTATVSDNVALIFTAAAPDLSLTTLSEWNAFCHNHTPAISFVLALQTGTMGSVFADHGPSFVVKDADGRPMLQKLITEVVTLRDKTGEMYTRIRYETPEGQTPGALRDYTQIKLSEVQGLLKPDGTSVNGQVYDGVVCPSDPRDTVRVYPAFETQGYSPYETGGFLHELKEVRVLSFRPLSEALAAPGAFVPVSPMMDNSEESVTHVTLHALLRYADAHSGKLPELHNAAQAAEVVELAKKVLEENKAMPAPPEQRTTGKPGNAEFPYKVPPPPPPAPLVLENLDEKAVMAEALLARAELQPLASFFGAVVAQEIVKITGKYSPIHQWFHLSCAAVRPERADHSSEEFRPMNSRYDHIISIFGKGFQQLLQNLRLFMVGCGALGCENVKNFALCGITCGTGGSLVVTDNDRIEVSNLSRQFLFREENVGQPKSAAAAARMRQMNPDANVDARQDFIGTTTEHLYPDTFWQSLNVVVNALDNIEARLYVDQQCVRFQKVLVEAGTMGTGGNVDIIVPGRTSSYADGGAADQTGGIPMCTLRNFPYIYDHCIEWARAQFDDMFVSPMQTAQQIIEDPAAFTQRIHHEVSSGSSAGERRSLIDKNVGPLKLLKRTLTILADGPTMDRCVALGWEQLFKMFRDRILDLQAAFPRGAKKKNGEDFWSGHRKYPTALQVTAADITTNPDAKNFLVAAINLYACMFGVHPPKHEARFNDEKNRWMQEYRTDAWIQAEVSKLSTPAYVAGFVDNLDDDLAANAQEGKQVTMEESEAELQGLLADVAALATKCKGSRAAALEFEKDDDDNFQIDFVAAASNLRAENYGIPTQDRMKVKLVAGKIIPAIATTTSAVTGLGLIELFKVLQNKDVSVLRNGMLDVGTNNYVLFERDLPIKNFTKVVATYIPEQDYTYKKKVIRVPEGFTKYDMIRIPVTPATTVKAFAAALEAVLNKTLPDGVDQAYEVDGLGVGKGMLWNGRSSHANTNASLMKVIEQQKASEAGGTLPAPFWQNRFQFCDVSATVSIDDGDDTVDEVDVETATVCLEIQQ
The experiment in a line: Leishmania donovani Ubiquitin Activating Enzyme (LdE1). The class given is functional. The settings on record: 30 µM.

Experiment [3] concerns the target AMP-activated protein kinase, AMPK (Homo sapiens) (UniProt P54646+O43741+P54619+Q9UGJ0+Q9Y478+Q13131+Q9UGI9). Kind of experiment: AMP-dependent Kinase enzyme assay. An in vitro enzyme assay that detects ADP turnover that is directly proportional to AMPK activity. This uses naive AMPK that is activated during the assay with MK-8722. As to conditions: 30 µM. It is filed as functional.

The target in experiment [4] is Sialic acid-binding Ig-like lectin 9 (Homo sapiens) (UniProt Q9Y336). The experiment in a line: Hs-Siglec9 ALPHAscreen SOP 20170721. The settings on record: 10 µM. (Bead proximity is the source of the signal in Alpha formats.)
Chain of Sialic acid-binding Ig-like lectin 9 (Homo sapiens) (Q9Y336 whole entry): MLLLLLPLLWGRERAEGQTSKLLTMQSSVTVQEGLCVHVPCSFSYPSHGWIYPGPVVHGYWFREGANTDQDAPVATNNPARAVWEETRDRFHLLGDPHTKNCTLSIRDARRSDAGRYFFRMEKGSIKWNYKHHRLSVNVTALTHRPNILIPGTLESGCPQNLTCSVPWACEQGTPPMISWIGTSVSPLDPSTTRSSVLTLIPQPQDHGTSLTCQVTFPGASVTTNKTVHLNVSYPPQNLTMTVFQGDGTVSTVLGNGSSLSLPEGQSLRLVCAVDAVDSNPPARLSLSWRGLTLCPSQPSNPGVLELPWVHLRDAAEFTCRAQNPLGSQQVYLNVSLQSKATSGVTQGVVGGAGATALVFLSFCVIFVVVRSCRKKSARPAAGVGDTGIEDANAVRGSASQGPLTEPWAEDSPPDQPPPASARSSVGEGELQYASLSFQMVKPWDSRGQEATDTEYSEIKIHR
A further experiment relates to Trypanosoma cruzi. The experiment in a line: Trypanosoma cruzi phosphomannomutase and mannose-1-phosphate guanylyltransferase assay. The class given is functional. The settings on record: 10 µM.
Experiment [5] has as its target T2, Arginase-2, mitochondrial (Homo sapiens) (UniProt P78540).
T2 sequence (whole entry): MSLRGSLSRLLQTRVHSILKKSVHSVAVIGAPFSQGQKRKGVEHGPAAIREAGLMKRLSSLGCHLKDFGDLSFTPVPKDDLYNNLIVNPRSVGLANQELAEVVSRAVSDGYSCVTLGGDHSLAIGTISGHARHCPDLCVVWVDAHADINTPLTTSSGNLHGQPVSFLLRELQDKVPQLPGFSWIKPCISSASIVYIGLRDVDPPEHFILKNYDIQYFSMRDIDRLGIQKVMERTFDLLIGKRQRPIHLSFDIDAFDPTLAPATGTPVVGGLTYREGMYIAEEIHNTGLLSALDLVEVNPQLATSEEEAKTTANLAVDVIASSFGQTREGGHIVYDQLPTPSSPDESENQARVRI
Kind of experiment: in vitro enzyme assay to detect the production of urea directly proportional to the activity of Arginase II. Further: in the data most compounds retested in dose-response had high values. The settings on record: 33.3 µM. It is filed as functional.

Experiment [6] addresses T3, Proteasome subunit beta (Trypanosoma cruzi) (UniProt O96673).
T3 sequence (whole entry): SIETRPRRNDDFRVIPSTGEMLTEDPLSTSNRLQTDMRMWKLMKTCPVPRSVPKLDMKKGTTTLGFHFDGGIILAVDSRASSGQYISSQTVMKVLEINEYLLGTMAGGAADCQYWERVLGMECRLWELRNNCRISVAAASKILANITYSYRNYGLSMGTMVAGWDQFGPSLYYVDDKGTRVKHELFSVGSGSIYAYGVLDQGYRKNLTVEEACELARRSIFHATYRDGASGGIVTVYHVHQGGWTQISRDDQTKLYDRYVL
The experiment in a line: Trypanosoma cruzi proteasome chymotrypsin-like activity (TcProtChymo) assay. Further: in the data most compounds retested in dose-response had high values. It is filed as functional. The settings on record: 9.37 µM.

For a further experiment, the species on record is Homo sapiens. Kind of experiment: To identify inhibition of the IFN signalling (Jak-Stat) pathway via expression of an eGFP reporter gene under the control of an IFN-stimulated response element (ISRE) containing MxA promoter. As to conditions: 30 µM. The class given is functional.
For experiment [7], the target named is T4, Tyrosyl-tRNA synthetase, putative (Trypanosoma cruzi (strain CL Brener)) (UniProt Q4DSP6).
T4 sequence (whole entry): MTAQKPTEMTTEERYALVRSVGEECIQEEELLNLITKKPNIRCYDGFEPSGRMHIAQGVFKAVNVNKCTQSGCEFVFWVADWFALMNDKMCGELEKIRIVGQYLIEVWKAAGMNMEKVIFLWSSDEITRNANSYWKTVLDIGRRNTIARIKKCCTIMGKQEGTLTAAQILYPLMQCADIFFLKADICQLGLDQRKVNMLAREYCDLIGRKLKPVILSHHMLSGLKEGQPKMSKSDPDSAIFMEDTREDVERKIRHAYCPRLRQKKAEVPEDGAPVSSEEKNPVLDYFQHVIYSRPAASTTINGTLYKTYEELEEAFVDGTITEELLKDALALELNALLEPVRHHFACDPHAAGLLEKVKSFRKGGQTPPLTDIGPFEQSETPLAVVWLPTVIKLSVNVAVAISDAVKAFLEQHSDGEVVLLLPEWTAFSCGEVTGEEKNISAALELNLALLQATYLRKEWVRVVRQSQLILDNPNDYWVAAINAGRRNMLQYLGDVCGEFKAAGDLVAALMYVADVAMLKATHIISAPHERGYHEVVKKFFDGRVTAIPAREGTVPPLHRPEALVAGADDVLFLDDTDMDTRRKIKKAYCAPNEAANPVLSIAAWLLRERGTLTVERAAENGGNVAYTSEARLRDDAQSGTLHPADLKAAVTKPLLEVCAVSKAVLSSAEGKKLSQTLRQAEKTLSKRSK
Kind of experiment: Trypanosoma cruzi tyrosyl tRNA synthetase (TcYRS) _High Tyrosine SOP. Further: in the data most compounds retested in dose-response had high values. The class given is functional. The settings on record: 30 µM.

In experiment [8] the target is T4, Tyrosyl-tRNA synthetase, putative (Trypanosoma cruzi (strain CL Brener)). Kind of experiment: Trypanosoma cruzi tyrosyl tRNA synthetase (TcYRS) SOP. It is filed as functional. As to conditions: 30 µM.
For experiment [9], the target named is Chromo domain-containing protein 1 (Saccharomyces cerevisiae (strain ATCC 204508 / S288c) (Baker's yeast)) (UniProt P32657). Kind of experiment: ScCHD-1 Enzyme Inhibition Assay. Further: in the data most compounds retested in dose-response had high values. The settings on record: 30 µM. It is filed as functional.
Chain of Chromo domain-containing protein 1 (Saccharomyces cerevisiae (strain ATCC 204508 / S288c) (Baker's yeast)) (P32657 whole entry, the tested form may be a part): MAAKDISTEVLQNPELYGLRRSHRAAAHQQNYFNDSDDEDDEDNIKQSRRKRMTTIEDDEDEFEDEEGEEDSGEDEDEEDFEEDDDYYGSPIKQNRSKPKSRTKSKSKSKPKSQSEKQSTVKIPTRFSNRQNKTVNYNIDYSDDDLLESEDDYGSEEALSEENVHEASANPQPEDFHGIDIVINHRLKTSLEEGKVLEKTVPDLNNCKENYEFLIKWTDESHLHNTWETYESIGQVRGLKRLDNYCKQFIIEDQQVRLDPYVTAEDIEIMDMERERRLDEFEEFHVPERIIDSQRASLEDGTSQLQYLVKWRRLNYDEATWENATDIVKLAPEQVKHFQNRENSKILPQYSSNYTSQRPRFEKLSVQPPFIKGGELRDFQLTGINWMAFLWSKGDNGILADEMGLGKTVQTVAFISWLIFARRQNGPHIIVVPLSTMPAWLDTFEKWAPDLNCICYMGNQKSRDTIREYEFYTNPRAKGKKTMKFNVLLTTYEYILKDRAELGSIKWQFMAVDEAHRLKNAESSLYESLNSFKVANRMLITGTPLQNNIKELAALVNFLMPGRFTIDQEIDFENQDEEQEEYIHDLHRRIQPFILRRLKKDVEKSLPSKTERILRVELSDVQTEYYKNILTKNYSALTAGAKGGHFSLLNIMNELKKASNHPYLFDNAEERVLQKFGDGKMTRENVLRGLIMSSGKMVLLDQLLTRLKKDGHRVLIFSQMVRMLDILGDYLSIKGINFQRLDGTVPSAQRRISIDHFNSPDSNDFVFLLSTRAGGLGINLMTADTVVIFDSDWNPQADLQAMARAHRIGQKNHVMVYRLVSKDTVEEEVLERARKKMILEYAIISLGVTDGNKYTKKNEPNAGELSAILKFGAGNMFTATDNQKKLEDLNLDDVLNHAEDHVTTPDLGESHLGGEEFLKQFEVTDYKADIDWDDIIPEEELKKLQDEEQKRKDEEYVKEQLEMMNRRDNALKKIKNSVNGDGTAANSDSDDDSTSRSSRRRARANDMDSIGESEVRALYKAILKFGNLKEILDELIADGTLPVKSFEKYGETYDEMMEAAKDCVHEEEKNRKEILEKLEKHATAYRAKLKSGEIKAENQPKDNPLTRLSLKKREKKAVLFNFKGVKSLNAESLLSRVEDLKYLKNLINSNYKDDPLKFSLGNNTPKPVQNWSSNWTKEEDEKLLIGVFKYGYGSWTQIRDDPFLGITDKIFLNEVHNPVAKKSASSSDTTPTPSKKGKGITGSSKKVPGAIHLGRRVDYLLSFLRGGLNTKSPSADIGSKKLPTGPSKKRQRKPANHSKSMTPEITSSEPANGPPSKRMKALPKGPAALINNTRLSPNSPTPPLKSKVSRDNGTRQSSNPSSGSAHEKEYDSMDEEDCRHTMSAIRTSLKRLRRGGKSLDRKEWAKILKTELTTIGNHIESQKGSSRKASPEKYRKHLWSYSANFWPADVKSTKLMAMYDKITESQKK

As for `CC(NC(=O)c1cc(-c2cccc(Cl)c2)no1)C(=O)N1CCCC1` (stereo unspecified), the Percent Effect is -2.69% in [1]; 0% in [2]; 16.6% in [3]; -3.21% in [4]; -5.16% in the experiment with Trypanosoma cruzi; -2.37% in [5]. For the same compound, the Percent Effect in [6] was 7.19%; in the experiment filed under Homo sapiens it was -1.32%; in experiment [7] it was 2.13%; in experiment [8] it was 0%; in [9], -4.18%.
As for `Cc1cc(C)c(CNC(=O)NCC(O)c2cccc(F)c2)c(=O)[nH]1` (stereo unspecified), the Percent Effect in experiment [1] was -7%; in [2], 7.89%; in experiment [3] it was 0.0351%; in [4], 13.9%; in the experiment with Trypanosoma cruzi, -0.0934%; in [5], -3.96%. Besides, the Percent Effect in [6] is 7.36%; in the experiment filed under Homo sapiens, 7.32%; in experiment [7], 9.36%; in [8], 13.6%; in experiment [9], -1.76%.
As to `CN(C)[C@@H]1CCN(C(=O)c2ccsc2)[C@H]1Cc1cnn(C)c1`, the Percent Effect in experiment [1] was -3.13%; in experiment [2], 0%; in experiment [3] it was 12.6%; in experiment [4] it was 1.61%; in the experiment with Trypanosoma cruzi, -3.15%; in [5], -1.63%. The Percent Effect in experiment [6] is 12.2%; in the experiment listed under Homo sapiens it was 4.21%; in experiment [7] it was 3.19%; in experiment [8], -1.28%; in experiment [9], 2.12%.
Regarding `O=C1COC2(CCN(CC3CC3)CC2)CN1c1ccccc1`, the Percent Effect is -0.394% in experiment [1]; 2.74% in experiment [2]; -5.09% in [3]; 8.07% in experiment [4]; 4.17% with Trypanosoma cruzi; -2% in experiment [5]. Also, the Percent Effect was 18.6% in experiment [6]; -21.4% in the experiment filed under Homo sapiens; 9.38% in experiment [7]; 8.64% in [8]; -1.91% in experiment [9].
For `Cc1nc(C)n(C2CCCN(C(=O)c3csnn3)C2)n1` (stereo unspecified), the Percent Effect in experiment [1] was -2.6%; in experiment [2], 21.6%; in [3], -13%; in [4], -1.58%; with Trypanosoma cruzi, -2.92%; in experiment [5] it was -7.21%. In addition, the Percent Effect in [6] is 16.2%; in the experiment listed under Homo sapiens it was 15.5%; in experiment [7], 4.43%; in experiment [8] it was 18.5%; in [9], -4.56%.
Turning to `Cc1ccc(NC(=O)N2CCOC(C)C2)cc1Cl` (stereo unspecified), the Percent Effect was -0.48% in experiment [1]; 16.4% in [2]; -5.38% in experiment [3]; 4.84% in experiment [4]; 2.58% in the experiment with Trypanosoma cruzi; -6.39% in experiment [5]. For the same compound, the Percent Effect in experiment [6] is 26.6%; in the experiment listed under Homo sapiens it was 10.5%; in experiment [7], 7.29%; in [8], 21%; in [9], -3.19%.
Consider `Cn1ncc2c(=O)[nH]c(CN(Cc3cccc(F)c3)C3CC3)nc21`, for which the Percent Effect in [1] is -4.78%; in experiment [2], 15.6%; in experiment [3], 1.73%; in experiment [4], -0.0963%; in the experiment on Trypanosoma cruzi, 8.05%; in experiment [5], 3.92%. For the same compound, the Percent Effect was 16.1% in experiment [6]; -5.95% in the experiment listed under Homo sapiens; 8.74% in experiment [7]; 24.4% in experiment [8]; -7.35% in experiment [9].
Consider `Cc1nnc2n1CCN(C(=O)c1cn(-c3ccccc3Cl)nn1)C2`, for which the Percent Effect in experiment [1] was -5.44%; in experiment [2] it was 8.22%; in experiment [3], -1.29%; in experiment [4], 1.29%; with Trypanosoma cruzi, 0.992%; in experiment [5] it was -2.79%. The Percent Effect was 6.25% in experiment [6]; 0.99% in the experiment filed under Homo sapiens; 7.29% in experiment [7]; 16.1% in experiment [8]; -2.71% in experiment [9].
On to `CN(C)c1cc(CNC(=O)c2ccc(F)cc2F)ccn1`, for which the Percent Effect in experiment [1] was -4.79%; in [2], 28.6%; in [3], -1.46%; in experiment [4], 10.4%; in the experiment with Trypanosoma cruzi it was 5.62%; in [5], -1.78%. Further, the Percent Effect was 8.11% in experiment [6]; 8.43% in the experiment listed under Homo sapiens; 5.83% in experiment [7]; 24.4% in [8]; -9.26% in [9].
On to `O=C(NCC1CC1)Nc1cnc2cc(Cl)ccc2c1O`, for which the Percent Effect in experiment [1] was -4.33%; in experiment [2] it was 12.2%; in [3] it was 4.52%; in [4] it was -10.8%; in the experiment with Trypanosoma cruzi, -2.57%; in experiment [5], -1.62%. Besides, the Percent Effect in experiment [6] is 8.89%; in the experiment listed under Homo sapiens, 8.61%; in experiment [7] it was -1.07%; in experiment [8], -1.3%; in experiment [9] it was -6.64%.
As for `COCc1nc(CN2CCC3(CCCO3)CCC2=O)no1` (stereo unspecified), the Percent Effect was -7.29% in experiment [1]; 5.33% in [2]; -4.46% in [3]; 6.25% in [4]; 7.3% with Trypanosoma cruzi; -2.6% in experiment [5]. The Percent Effect is 12% in [6]; 10.4% in the experiment listed under Homo sapiens; 6.01% in experiment [7]; 3.7% in experiment [8]; -5.51% in experiment [9].
